# TDP1 cell CPT: growth inhibition of DT40 Tdp1-/-;hTDP1 cells with camptothecin (screen for TDP1 inhibitors) | chicken DT40 Tdp1-/-;hTDP1 cells + 20 nM CPT, ATP luminescence, 48 h | Potency, µM (series often up to 46.2 µM), for inactives: top-dose activity change, negative = growth inhibition, hits mostly inhibitors | 420,000 tested, 12% active | AID 686979; note: % is set by controls: 0 for no effect and ±100 for the full control effect; nearly all actives have a fitted effect of over 55% in size
#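 Chicken DT40 Tdp1-/- cells complemented with human TDP1, 400 cells/well, exposed to compounds plus 20 nM camptothecin for at least 48 h at 37 C; viability read as ATP content by CellTiter-Glo luminescence.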
# ClpP mod: qHTS Assay for Activators of ClpP; AID 651965, 2013; Potency, µM (doses to about 57.5 µM), without a hit: at the top dose activity change, negative = active; 340,000 tested, 1.9% active; ATP-dependent Clp protease proteolytic subunit (Bacillus subtilis (strain 168)), P80244; purified B. subtilis ClpP, FRET peptide cleavage, 20 min; active = well fitted falling curve with a large enough effect; inconclusive = small, poorly fitted or top-dose-only effect; inactive = no such curve, though single readings can be large or run the other way; note: the source files actives as falling curves though it sought activators and does not explain the sign; nearly all actives have a fitted effect of over 65% in size
#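 FRET quenching reversal measured ClpP activation: 10 microg/mL B. subtilis ClpP at pH 8 with the FRET-FV decapeptide, read at 430 nm after 320 nm excitation. The 20-min minus 0-min signal was scaled between DMSO/no-enzyme wells and ADEP (5.8 microM final).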
# TDP1 cell noCPT: qHTS for Inhibitors of human tyrosyl-DNA phosphodiesterase 1 (TDP1): qHTS in cells in absence of CPT; DT40 Tdp1-/- hTDP1 cells, no CPT, ATP luminescence, 48 h; Potency, µM (highest dose often 46.2 µM), for the others: at the top dose activity change, negative = growth inhibition, most hits filed as inhibitors; 420,000 tested, 15% active; AID 686978, 2013; note: % is set by controls: 0 for no effect and ±100 for the full control effect; nearly all actives have a fitted effect of over 55% in size
#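 Compound effects on proliferation are scored in DT40 Tdp1-/-;hTDP1 cells in the absence of CPT. ATP levels (CellTiter-Glo luminescence) are recorded after a ≥48 hr, 37 °C incubation.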
# TDP1 block: inhibitors of human tyrosyl-DNA phosphodiesterase TDP1 | Potency, µM (doses to about 130 µM), inactives show top-dose activity change, negative = inhibition, actives largely listed as inhibitors | Q9NUW8 | recombinant TDP1, AlphaScreen DNA substrate cleavage | 350,000 tested, 0.28% active; note: % is set by controls: 0 for no effect and ±100 for the full control effect; nearly all actives have a fitted effect of over 40% in size
# Target sequence (Q9NUW8 whole entry, looked up): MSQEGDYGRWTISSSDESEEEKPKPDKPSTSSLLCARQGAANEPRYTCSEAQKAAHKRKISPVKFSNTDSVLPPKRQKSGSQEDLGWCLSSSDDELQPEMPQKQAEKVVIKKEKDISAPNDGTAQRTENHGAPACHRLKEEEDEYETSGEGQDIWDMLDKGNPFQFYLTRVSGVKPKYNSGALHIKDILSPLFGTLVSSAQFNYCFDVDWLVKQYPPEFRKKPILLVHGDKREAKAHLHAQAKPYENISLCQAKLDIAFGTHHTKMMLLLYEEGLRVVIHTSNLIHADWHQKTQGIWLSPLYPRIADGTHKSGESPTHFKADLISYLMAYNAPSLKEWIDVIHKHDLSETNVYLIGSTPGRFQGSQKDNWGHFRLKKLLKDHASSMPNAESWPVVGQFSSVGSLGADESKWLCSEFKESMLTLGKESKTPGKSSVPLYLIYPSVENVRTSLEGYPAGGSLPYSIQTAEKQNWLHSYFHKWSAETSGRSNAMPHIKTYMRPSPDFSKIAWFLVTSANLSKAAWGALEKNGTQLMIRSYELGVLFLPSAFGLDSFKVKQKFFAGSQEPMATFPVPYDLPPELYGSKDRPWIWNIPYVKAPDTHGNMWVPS
#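 Recombinant E. coli-expressed Tdp1 (1 nM) preincubated with compound 15 min at RT, then 5'-biotin/3'-phosphotyrosine-FITC DNA substrate (15 nM) added for 5 min. AlphaScreen beads (10 ug/ml) added, 10 min RT; tyrosine-FITC cleavage read as signal loss.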
# Active calls of the source: *; ? = inconclusive; nt = no result shown; [ ] = remark or other dose. An excerpt weighted towards active compounds, which were near 17% of everything screened. Unless noted, calls come from the whole dose curve; as a rule, active = well fitted curve in the direction sought with a large enough effect; inconclusive = small, poorly fitted or top-dose-only effect, or another doubt; inactive = no such curve, though single readings can be large; an effect the other way counts as inactive or inconclusive. Potency is the fitted concentration of half-maximal effect.
SMILES,TDP1 cell CPT,ClpP mod,TDP1 cell noCPT,TDP1 block
CCOC(=O)c1c(C)[nH]c(C)c1C(=O)COC(=O)c1cc2ccccc2cc1O,?,nt,16µM*,11%
CCOC(=O)c1c(C)[nH]c(C)c1S(=O)(=O)N1CCCC(C(=O)N2CCN(c3ccccc3)CC2)C1 (centres undefined),?,0%,?,6%
Cc1ccc2nc(NC(=O)C3CCN(S(=O)(=O)c4cccc5nsnc45)CC3)sc2c1,?,-5%,?,0%
COc1cccc(Cn2c(NCC(C)C)nc3c2c(=O)n(C)c(=O)n3C)c1,29µM*,-2%,23µM*,2%
COc1cccc(CN(C)C(=O)c2cccc(S(=O)(=O)N3CCN(c4ccccc4)CC3)c2)c1OC,18µM*,-2%,8.2µM*,nt
O=C(/C=C/Sc1ccccc1)c1ccccc1,5.8µM*,-16%,5.2µM*,-1%
CCCCOc1ccc(C2OC34CCCCC3C(C#N)(C#N)C2(C#N)C(=N)O4)cc1 (centres undefined),-7%,1%,-3%,5%
O=C(C[n+]1ccc2ccccc2c1)c1ccc2ccc3ccccc3c2c1,3.3µM*,-3%,4.1µM*,nt
CN(Cc1ccc(OC(F)F)cc1)C(=O)/C=C/c1ccc(S(=O)(=O)N2CCOCC2)cc1,18µM*,-1%,?,0%
COc1cnc(N(C)C)nc1Sc1cccc(Cl)c1,?,?,?,-1%
C=C1CCN(c2ccc(C(=O)NCc3ccc(OC)cc3)cc2[N+](=O)[O-])CC1,21µM*,1%,?,nt
CN(CCc1ccc(Cl)c(Cl)c1)CC(O)COc1ccc(NS(C)(=O)=O)cc1 (centres undefined),18µM*,nt,23µM*,7%
CC1(C)CCC/C(=C\c2ccccc2)C1=O,-20%,0%,-3%,-14%
CN(Cc1ccccc1)C(=O)NC1CCCCC1,-5%,1%,7%,7%
O=C(CN1C(=O)NC(CCc2ccccc2)C1=O)Nc1ccc(F)c(F)c1F (centres undefined),26µM*,1%,?,0%
COc1ccccc1CCNC(=O)Cc1cccs1,-5%,nt,-5%,nt
COc1ccccc1CCn1cnc(-c2ccc(OC)c(OC)c2)c1C(C)C,8.2µM*,-23%,5.8µM*,nt
N=c1n(CCO)c2ccccc2n1CCN1CCCCC1,9%,nt,3%,3%
CC(OC(=O)c1cccc(S(=O)(=O)N(C)C)c1)C(=O)NCC(=O)Nc1ccc(F)c(F)c1F (centres undefined),3%,-3%,?,nt
Cc1ccc(-c2c(C(=O)NNC(=S)NCC3CCCO3)csc2C)cc1 (centres undefined),?,-2%,0.46µM*,10%
C[C@@H](C(=O)NCc1ccc(S(C)(=O)=O)cc1)[C@H]1C[C@]1(C)[C@H](NC(=O)OCc1ccccc1)c1ccccc1,?,-1%,?,5%
Cn1c(C(=O)NCCN2CCOCC2)cc2c(=O)n(C)c3ccccc3c21,?,4%,-16%,3%
CN1C2=C(C(=O)CC(C)(C)C2)C(c2cccs2)C2=C1CC(C)(C)CC2=O,0%,nt,-13%,nt
CC(C)CC(C(=O)NCC1CCCO1)N(C(=O)Cn1nnc(-c2ccc(F)cc2)n1)c1ccccc1F (centres undefined),-27%,0%,-28%,1%
CCCCNC(=O)c1cn(C)c2ccc(S(=O)(=O)N3CC(C)CC(C)C3)cc2c1=O (centres undefined),?,-3%,11%,4%
SMILES,TDP1 cell CPT,ClpP mod,TDP1 cell noCPT,TDP1 block
O=C(CCCN1C(=O)C2CC=CCC2C1=O)Nc1ccccc1F (centres undefined),10%,1%,5%,2%
CCOC(=O)c1c(C)oc2nc(C)nc(N3CCN(c4ccc(C)cc4C)CC3)c12,-8%,-1%,?,4%
COC(=O)CCCC1=CC2=C(c3ccccc3)C(=O)C(C)(OC(=O)C3CCCC3)C(=O)C2=CN1Cc1ccc2c(c1)OCO2 (centres undefined),23µM*,2%,?,7%[12.3 µM]
CCOc1ccc2[nH]c(=O)c(CN(CCN3CCCC3)C(=S)Nc3ccccc3OCC)cc2c1,?,2%,23µM*,0%
CC1C(=O)N(Cc2cn(CC3CCCCC3)nn2)CCS(=O)(=O)N1Cc1ccc(-c2ccncc2)cc1 (centres undefined),-30%,-2%,-1%,nt
Cc1nc(SC2CC(=O)N(c3cc(Cl)cc(Cl)c3)C2=O)nc2c1CCCC2 (centres undefined),21µM*,1%,?,1%
Cc1c(C(=O)NCc2cccc(Cl)c2)sc2nc3n(c(=O)c12)CCC3,?,-19%,?,6%
COc1cccc(C=Nc2cc(C(C)C)c(O)cc2C)c1O,4.1µM*,-2%,3.3µM*,nt
COc1ccc(CCN2C(=O)CSC2=Nc2ccc(C(C)C)cc2)cc1OC,15µM*,nt,9.2µM*,4%
O=c1cnc2cnc(Oc3ccccc3)nc2n1CCc1ccccc1,15%,nt,-18%,nt
O=C(Nc1cccnc1)c1ccc(COc2ccccc2Cl)o1,18µM*,0%,21µM*,-3%
CCCCc1c(-c2cccc(OC)c2)ncn1CCc1ccccc1OC,15µM*,0%,18µM*,nt
O=S(=O)(c1ccccc1)N1CCCC1c1nc2ccccc2s1 (centres undefined),?,1%,18µM*,2%
Cc1cc(-c2ccc(S(=O)(=O)Nc3ccc(Br)c(C)c3)s2)on1,23µM*,1%,15µM*,0%
CCOC(=O)c1c(C)[nH]c(C)c1C(=O)COC(=O)/C=C/c1ccc(OC)cc1,7.3µM*,16µM*,8.2µM*,4%
O=C(OCc1ccc([N+](=O)[O-])cc1)c1cc([N+](=O)[O-])ccc1N1CCOCC1,16µM*,-3%,23µM*,9%
CCc1cc(C(=O)Nc2cc(S(=O)(=O)N(CC)CC)ccc2N2CCOCC2)sc1C,21µM*,?,?,-1%
C[C@]12C=CC(=O)N[C@@H]1CC[C@@H]1[C@@H]2CC[C@]2(C)[C@@H](C(=O)Nc3cc(C(F)(F)F)ccc3C(F)(F)F)CC[C@@H]12,-13%,nt,-11%,nt
Cc1sc(NC(=O)c2ccco2)c(CN2CCCCC2)c1C,?,2%,?,4%
Cc1ccc(NC(=O)[C@@H]2CCCN2S(=O)(=O)c2ccccc2C(F)(F)F)cc1S(=O)(=O)N1CCOCC1,?,-2%,-21%,4%
CCc1ccc(N=c2c([N+](=O)[O-])nn(-c3ccc4c(c3)OCCO4)n2O)cc1,-13%,nt,-12%,8%
OC(Cc1ccncc1)(c1ccccc1)c1ccccc1,?,-3%,?,1%
O=C(NC1CCCC1)C(c1cccnc1)N(Cc1ccc(F)cc1)C(=O)c1csnn1 (centres undefined),6%,nt,0%,3%[0.0935 µM]
COc1ccc2c(c1)[nH]c1c(=O)n(Cc3ccncc3)cnc12,-10%,-10%,2%,6%
COCCCNCCCCOc1ccc(OCc2ccccc2)cc1,?,-1%,23µM*,-7%
O=C(O)C#CC(=O)O,0%,1%,-2%,nt
COc1cc(-c2nc3cnccn3c2Nc2ccc(C)cc2)ccc1O,?,-12%,?,-1%

# Bioassay records (PubChem BioAssay)
